Corrected activity, negative = more killing and z-score data for 45 compounds are collected here from PubChem BioAssay AID1508625 (Wald Lab, School of Medicine, Case Western Reserve …, 2021).

This assay can be described thus: enhancers of NK cell killing of ovarian tumor cells, primary screen, imaging, OVCAR3, primary NK cells, calcein-AM imaging (AID 1508625).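 Also: compound given to NK cells 16 h before adding targets at 1.5 to 1 ratio.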 The settings on record: OVCAR3 lysis by primary NK cells, at 5 µM; z-score: measured here: robust Z-score, single-point normalisation.

Take `COC(=O)c1sc(N2C(=O)C(=O)C(=C(O)c3ccc(Cl)cc3)C2c2ccc(C)cc2)nc1C` (stereo not given): the corrected activity, negative = more killing is -3.82% and the z-score was -1.66.

Take `c1ccc(-c2nnc3n2C2(CCCCC2)Cc2ccccc2-3)cc1`: the corrected activity, negative = more killing is 0.806% and the z-score was 0.417.

As to `COCCNCCCOc1cccc(Br)c1`, the corrected activity, negative = more killing is -1.7% and the z-score is -0.634.

Consider `O=C(NN=Cc1c(Br)cc(Br)c(O)c1Br)c1ccncc1`, for which the corrected activity, negative = more killing is -1.17% and the z-score was -0.607.

Turning to `Cc1ccc(-c2cc(C(=O)O)c3cc(Cl)ccc3n2)cc1C`, the corrected activity, negative = more killing is -3.58% and the z-score is -1.47.

Take `O=C1OC(c2cccc(Cl)c2)=NC1=Cc1ccc(F)cc1`: the corrected activity, negative = more killing is -4.47% and the z-score is -1.9.

On to `COc1ccc(OC)c(-n2c(=S)[nH]c3cc(C(=O)Nc4ccc5c(c4)CCC5)ccc3c2=O)c1`, for which the corrected activity, negative = more killing was -3.65% and the z-score was -1.16.

Consider `Cc1n[nH]c(C)c1CCC(=O)NN=Cc1ccccc1O`, for which the corrected activity, negative = more killing was -1.49% and the z-score was -0.652.

Consider `Cc1cc(Br)ccc1NC(=O)CCNC(=O)Cn1cnc2sc3c(c2c1=O)CCCC3`, for which the corrected activity, negative = more killing was -0.281% and the z-score was -0.0893.

For `CCOC(=O)C1CCN(c2ccc([N+](=O)[O-])cc2S(=O)(=O)N2CCOCC2)CC1`, the corrected activity, negative = more killing is -3.03% and the z-score was -0.939.

For `COc1ccc(CNC(=O)CCN2C(=O)C3C4C=CC(CC4)C3C2=O)cc1` (stereo not given), the corrected activity, negative = more killing was -5.25% and the z-score is -1.67.

Take `COC(=O)c1ccc(Sc2ccc(C)cc2)c([N+](=O)[O-])c1`: the corrected activity, negative = more killing was -2.5% and the z-score was -0.675.

Turning to `Cc1cc([N+](=O)[O-])ccc1N=Cc1ccc(Br)s1`, the corrected activity, negative = more killing is -2.22% and the z-score is -0.944.

Take `O=C(CSCc1ccccc1F)N1CCc2ccccc21`: the corrected activity, negative = more killing is -9.83% and the z-score is -2.65.

For the compound `Cc1cc(C)c(CSc2nnc(C)s2)c(C)c1`, the corrected activity, negative = more killing was -5.76% and the z-score is -1.78.

As for `O=C(Nc1ccc(Br)cc1)c1ccc(Cl)c(S(=O)(=O)N2CCCCCC2)c1`, the corrected activity, negative = more killing is -9.39% and the z-score was -2.91.

As for `Cc1ccccc1N1C(=O)c2ccc(C(=O)Nc3cccc([N+](=O)[O-])c3)cc2C1=O`, the corrected activity, negative = more killing was -3.72% and the z-score is -1.15.

For `Cc1ccccc1C(=O)N1N=C(c2ccc(F)cc2)CC1(O)C(F)(F)F` (stereo not given), the corrected activity, negative = more killing is -4.55% and the z-score was -2.44.

As for `Cc1ccc2nc(NC(=O)COC(=O)CSc3nc(C)cc(C)n3)sc2c1`, the corrected activity, negative = more killing was -4.93% and the z-score is -1.86.

With `COc1ccc(OC(C)C(=O)Nc2ccc(Br)cc2)cc1` (stereo not given), the corrected activity, negative = more killing was -7.07% and the z-score is -2.19.

Consider `CN(C)c1ccc(C(=O)N2N=C(c3ccc(Cl)cc3)CC2(O)C(F)(F)F)cc1` (stereo not given), for which the corrected activity, negative = more killing was -4.5% and the z-score was -1.72.

Consider `CCCCC1CC(CN2C(=O)NC(C)(C)C2=O)OC1=O` (stereo not given), for which the corrected activity, negative = more killing was -2.13% and the z-score is -0.811.

Consider `O=C(Nc1c[nH]c(=O)[nH]c1=O)c1ccc(N2C(=O)C3C4C=CC(C4)C3C2=O)cc1` (stereo not given), for which the corrected activity, negative = more killing was 0.344% and the z-score is 0.184.

On to `CCC(Cc1ccccc1)NS(=O)(=O)c1ccc(F)c(C(=O)Nc2ccc(C)c(F)c2)c1` (stereo not given), for which the corrected activity, negative = more killing is -2.04% and the z-score was -0.551.

In the case of `O=C(c1ccc(COCC(F)(F)F)o1)N1CCCCCC1`, the corrected activity, negative = more killing is -2.9% and the z-score was -1.19.

Take `Cc1ccc(N2C(=O)C(N3C(=O)c4cccc([N+](=O)[O-])c4C3=O)C2c2ccc(F)cc2)cc1F` (stereo not given): the corrected activity, negative = more killing is -2.91% and the z-score is -0.904.

Take `C=CCn1c(COc2cccc3cccnc23)nnc1SCC(=O)OC`: the corrected activity, negative = more killing is -7.09% and the z-score was -2.01.

Regarding `Cc1nn(C(=O)c2cccnc2)c(C)c1Sc1ccc(Cl)cc1`, the corrected activity, negative = more killing is -1.68% and the z-score is -0.87.

For the compound `CC1=C(C(=O)OC(C)C(C)(C)C)C(c2ccccc2)NC(=O)N1` (stereo not given), the corrected activity, negative = more killing was -4.55% and the z-score was -1.71.

With `Cc1c(C(=O)OC(C)C)sc(NC(=O)c2cc3ccccc3c(=O)o2)c1C(=O)OC(C)C`, the corrected activity, negative = more killing was -4.01% and the z-score was -1.65.

Regarding `Cc1ccc(NC(=O)CSc2nnc(N3C(=O)c4ccccc4C3=O)s2)c(C)c1`, the corrected activity, negative = more killing was -5.41% and the z-score was -1.68.

On to `O=c1nc(C=Cc2ccc(Br)cc2)cc(C(F)(F)F)[nH]1`, for which the corrected activity, negative = more killing is 0.858% and the z-score was 0.256.

`CCCCOc1ccc(C(=O)N2N=C(C)CC2(O)C(F)(F)F)cc1` (stereo not given): the corrected activity, negative = more killing is -6.48% and the z-score was -2.66.

As to `CCc1ccccc1N1C(=O)C2C(c3ccc(Br)cc3)OC3(C(=O)c4ccccc4C3=O)C2C1=O` (stereo not given), the corrected activity, negative = more killing is 0.455% and the z-score is 0.141.

`CC(=O)NCCNC(=O)c1ccc(Cn2c(=S)[nH]c3cc4c(cc3c2=O)OCO4)cc1`: the corrected activity, negative = more killing was -3.96% and the z-score is -1.05.

Regarding `CCOc1ccc(-n2c(SCC(=O)Nc3ccc(C)cc3)nc3c([nH]c4ccccc43)c2=O)cc1`, the corrected activity, negative = more killing was -5.11% and the z-score is -1.27.

For the compound `COC(=O)c1cc(NC(=O)C2(S(=O)(=O)c3ccc(C)cc3)CC2)cc(C(=O)OC)c1`, the corrected activity, negative = more killing is -4.1% and the z-score is -1.16.

Consider `O=C(Oc1cccc(NC(=O)c2ccccc2Cl)c1)c1ccc(Cl)c(S(=O)(=O)N2CCCCC2)c1`, for which the corrected activity, negative = more killing was -3.19% and the z-score was -1.2.

Consider `COc1ccc(S(=O)(=O)NCCc2ccccc2)c2ccccc12`, for which the corrected activity, negative = more killing is -3.37% and the z-score was -1.46.

Regarding `CCC1=NN(C(=O)c2cccc(Cl)c2)C(O)(C(F)(F)F)C1` (stereo not given), the corrected activity, negative = more killing is -2.2% and the z-score was -0.839.

As for `CCC(CC)NC(=O)c1cccc(OC)c1OC`, the corrected activity, negative = more killing is -0.109% and the z-score is -0.0486.

As to `O=C(c1cccc(F)c1)N1CCCN(C(=O)c2cccc(F)c2)CC1`, the corrected activity, negative = more killing was -4.12% and the z-score is -1.69.

As for `O=C(NC1CCCCC1)c1nn2c(C(F)(F)F)cc(-c3ccco3)nc2c1Br`, the corrected activity, negative = more killing is -4.13% and the z-score is -1.55.

As for `CCN(CC)S(=O)(=O)c1ccc(C(=O)Nc2nc(-c3ccccc3)c(C(C)=O)s2)cc1`, the corrected activity, negative = more killing is -2.77% and the z-score was -0.984.

`Cc1cc(C)n(C(=O)c2nn(C)cc2I)n1`: the corrected activity, negative = more killing is -2.43% and the z-score was -0.913.
